D1 PAM = potentiators of human D1 dopamine receptor; P21728; hit rate 0.036% among 360,000; potentiation, % at 10 µM; AID 504651; HEK293 TREx D1 cells, calcium flux, dopamine EC20 potentiation; in the data active = potentiation above about 30%; note: 0% is about no effect
TRHR ag = TRH receptor (human) agonism; P34981; TRHR cells, calcium flux fluo-8, FDSS agonist mode; activation, % at 2 µM; hit rate 0.18% among 360,000; AID 493084; note: 0% is about no effect
Target sequence (P34981 whole entry, looked up): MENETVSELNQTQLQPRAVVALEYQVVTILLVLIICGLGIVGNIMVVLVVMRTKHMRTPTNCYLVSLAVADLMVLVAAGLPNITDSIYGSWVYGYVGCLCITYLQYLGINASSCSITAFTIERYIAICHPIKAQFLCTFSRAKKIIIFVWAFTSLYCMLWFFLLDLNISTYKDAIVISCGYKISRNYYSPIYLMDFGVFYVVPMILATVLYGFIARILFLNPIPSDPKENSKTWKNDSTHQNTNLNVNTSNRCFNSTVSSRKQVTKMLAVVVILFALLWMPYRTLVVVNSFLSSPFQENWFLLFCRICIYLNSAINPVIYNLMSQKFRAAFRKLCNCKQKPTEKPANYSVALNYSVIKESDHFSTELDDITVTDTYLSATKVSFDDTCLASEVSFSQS
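Agonist-mode FDSS calcium read (Ex 480/Em 530, 1 s cycles) in 1536-well TRHR cells with fluo-8 dye, after 10-cycle baseline and 23 nL compound addition; TRH at EC20 (10 nM final) added afterwards for the enhancer phase.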
TRHR PAM = allosteric enhancers of human TRH receptor; TRHR cells, fluo-8 calcium fluorescence, EC20 TRH enhancement; enhancement, % at 2 µM; hit rate 0.66% among 360,000; in the data active = enhancement above about 30%; note: 0% is about no effect
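TRHR-expressing cells loaded with fluo-8 calcium dye were read kinetically (ex 480/em 530) during compound addition, then stimulated with an EC20 of TRH (10 nM final). Enhancement of the Gq-mediated intracellular calcium response was scored.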
D1 ag = agonists of human D1 dopamine receptor; activation, % at 2 µM; HEK293 T-REx D1 cells, calcium flux, agonist mode; AID 504660; hit rate 1% among 360,000; P21728; note: 0% is about no effect
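Tetracycline-induced HEK293 TREx D1 cells, force-coupled to calcium signalling, were dye-loaded with a no-wash calcium kit. Compound was pin-added after a 10 s baseline. Fluorescence was read kinetically at 1 cycle/s for 180 s, with calcium rises flagged as agonism.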
D1 antag = human D1 dopamine receptor antagonism | P21728 | HEK293 TREx D1 cells, calcium flux, dopamine EC80; hits give low values | activity change, negative = inhibition, % at 10 µM | hit rate 3.2% among 360,000 | AID 504652; in the data active = activity change below about -30%; note: % is set by controls: 0 for no effect and ±100 for the full control effect
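Tetracycline-induced HEK293 T-REx cells with force-coupled D1 receptor were loaded with a no-wash calcium dye. Compound was added after a 10 s baseline and read kinetically for 180 s; EC80 dopamine was then added and calcium flux followed another 180 s.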
Starred values were filed as active, the others as inactive; / = no result shown; ! = not active in a repeat. Sampled rows, rich in hits. Any-hit rate of the full collection: about 4.7%. Cut-off read from the data, not from the text of the source, unless noted: active = activation above about 30%; inactive = the rest.

SMILES	D1 PAM	TRHR ag	TRHR PAM	D1 ag	D1 antag
CCOC(=O)CCCn1c(C)nc(=O)c(-c2ccccc2)c1C	-3	1	-1	0	-34*
C/C(=N\NC(=O)c1nnn(-c2nonc2N)c1-c1ccc2c(c1)OCO2)c1ccc(C)cc1	16	2	19	104*	53
CCCN1CCN(CC2=C(C(=O)OCC)C(c3cccc(OC)c3OC)NC(=O)N2)CC1 (stereo unspecified)	-1	0	9	1	2
CCN(c1ccccc1)S(=O)(=O)c1nnc(NC(=O)c2cccs2)s1	-3	0	6	23	-41*
CC(=O)Nc1cccc(-c2nc3ccccc3o2)c1	2	2	1	4	25
O=C(CSc1nc2ccccc2nc1Cc1ccccc1)N1CCc2ccccc21	-2	0	-5	1	11
COc1cc(NC(=O)CN(C)C2CCCCC2)c(C)cc1[N+](=O)[O-]	-11	-1	-3	0	-74*
Cc1nc2ccc(NC(=O)CCS(=O)(=O)c3ccc(Cl)cc3)cc2s1	-3	0	-1	12	-36*
CCc1nn(CC(=O)NCCN2CCN(C)CC2)c(=O)c2cc3occc3n12	3	-1	3	3	-14
O=C(c1ccccc1)c1nn(-c2cccc(Cl)c2)c2nc(-c3ccccc3)cc(=O)n12	1	-2	6	1	-74*
O=C(Cc1cccc(C(F)(F)F)c1)Nc1ccc(S(=O)(=O)N2CCCC2)cc1	-3	1	-7	3	15
COc1cccc(NC(=O)CCS(=O)(=O)c2ccc3c(c2)oc(=O)n3C)c1	2	0	7	3	-30*!
CCN1CCN(C(c2ccc(SC)cc2)c2c(O)cc(C)n(Cc3ccco3)c2=O)CC1 (stereo unspecified)	-2	0	22	-2	3
O=C(CCCCCCC(=O)c1ccccc1)c1ccccc1	-1	0	-10	2	-32*
O=C(c1nc(-c2ccc(Cl)cc2)n2c1CCCCC2)N1CCN(c2ccccc2)CC1	8	0	-12	-2	3
CCc1ccc(Sc2cc(C(=O)NCc3cccc(OC)c3)c3ccccc3n2)cc1	-2	3	-1	13	-32*
CCc1ccc(Sc2cc(C(=O)NCCCN3CCCC(C)C3)c3ccccc3n2)cc1 (stereo unspecified)	0	1	2	36*	-22
Cc1ccc(S(=O)(=O)c2c(Nc3cc(F)ccc3F)sc(C(=O)c3ccc(F)cc3)c2N)cc1	4	7	-8	57*	-69*
Brc1ccc(CNCc2cccs2)cc1	-2	0	-3	2	-1
O=C(COC(=O)c1cc(-c2ccccc2)nc2ccccc12)Nc1ccc2c(c1)OCO2	-3	0	-4	2	-42*
CN(C(=O)c1cc2c(=O)n3ccccc3nc2n1C)c1ccccc1	0	0	-4	3	7
COc1ccc(Nc2oc(COc3ccc(OC)cc3)nc2C#N)cc1	-13	0	-4	1	-34*
COc1ccccc1NS(=O)(=O)c1ccc2c(c1)NC(=O)C(C)S2 (stereo unspecified)	-4	0	-10	32*	1
COc1ccc2[nH]cc(CCNC(=O)CCC3CCCCC3)c2c1	-4	-1	-6	-1	-43*
Cc1ccccc1CC1(CO)CCCN(Cc2ccn[nH]2)C1 (stereo unspecified)	-4	0	-5	1	-17
SMILES	D1 PAM	TRHR ag	TRHR PAM	D1 ag	D1 antag
COc1ccc(-c2ccc(=O)n(CC(=O)Nc3ccccc3C(F)(F)F)n2)cc1	0	0	-4	0	-4
CC(C)(C)CC(=O)NCC(c1ccc2c(c1)OCO2)N1CCOCC1 (stereo unspecified)	-2	0	-10	1	16
COc1cccc(-n2c(=O)c3sc4ccccc4c3n(CC(=O)Nc3ccc(F)cc3F)c2=O)c1	-3	1	11	11	13
O=C(O)CC1SC(=Nc2ccc(O)cc2)NC1=O (stereo unspecified)	0	0	2	3	-31*
O=[S+]([O-])(c1c(F)cccc1F)N1CCN([S+](=O)([O-])c2csc3ccccc23)CC1	-4	1	-2	6	-21
COc1cccc2cc(-c3ccccc3)c(=O)oc12	-4	-1	2	-1	-31*
COc1ccc(C(CNC(=O)c2ccccc2C)N2CCCC2)cc1 (stereo unspecified)	-2	1	8	1	5
CCOC(=O)c1noc2nc(C)n(CC(=O)NC(C)CC)c(=O)c12 (stereo unspecified)	1	0	34*	1	-4
CN(C)CCOc1ccc2c(c1)Sc1ccccc1CC2=O	-12	1	-5	11	-30*
CCn1c(C(=O)NC(C)c2ccc3c(c2)OCCO3)cc2sccc21 (stereo unspecified)	-1	0	1	6	-32*
CN(Cc1ccccc1)CC(O)COc1ccc(CNCc2ccc(Cl)s2)cc1 (stereo unspecified)	-5	9	-3	54*	-41*
CC(CCc1ccc(O)cc1)NCc1ccc(Br)cc1 (stereo unspecified)	-12	0	0	31*	7
CC(C)CNc1nc(S(=O)(=O)c2ccccc2)c(Cl)s1	-7	0	-12	2	-37*
C=Cc1cc2c(s1)c1cnn(Cc3ccccc3F)c(=O)c1n2C	5	-1	-2	2	13
COc1ccc(NC(=O)CCCN(C)S(=O)(=O)c2ccc(C)cc2)cc1	-9	0	0	4	-60*
COc1ccc(S(=O)(=O)c2nnn(-c3ccc(C(C)C)cc3)c2C)cc1	-4	0	-1	9	-16
COc1ccc(-c2noc(N3CCC(C(=O)Nc4ccc(C)c(F)c4)CC3)n2)cc1OC	3	0	3	6	3
CC1=CC(C)(C)NC(=S)N1c1cc(C)cc(C)c1	3	0	0	-3	-51*
Clc1cccc(N2CCN(c3ncnc4c3nc3n4CCCCC3)CC2)c1	-1	-1	4	5	-4
Cc1csc2nc(COC(=O)c3ccccc3NC(=O)c3cccc(Br)c3)cc(=O)n12	2	1	2	0	-53*
CC1Sc2ccc(S(=O)(=O)N3CCC(C(=O)Nc4cccc(Cl)c4)CC3)cc2NC1=O (stereo unspecified)	-3	1	-6	7	-23
CC(C)c1ccc(CNCc2ccccc2)cc1	-3	1	-2	50*	-7
CCc1ccc(NC(=O)Cn2c(=O)n(CCC(=O)NCCc3ccc(Cl)cc3)c(=O)c3ccccc32)cc1	-1	0	-1	2	-16
O=C(NC1(C(F)(F)F)N=C(c2ccccc2)N(Cc2ccccc2)C1=O)c1ccc(F)cc1 (stereo unspecified)	-2	-3	5	2	-5

Bioassay records as filed in PubChem BioAssay.
